Test results from PubChem BioAssay.
The source made the active and inactive calls.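 The calls were made as follows, unless noted: active = fluorescence slope after compound addition differing from the mean of all screened samples at 99.7% confidence, in either direction; inactive = the rest.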

Assays:
[1] = inhibitors of TNFa-induced NFkB p65 translocation, primary screen, imaging, HUVEC, MLSMR starter and 10KST1 sets (AID 438;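 active = inhibition above 20% together with a positive visual image hit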;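 also: compound added about 3h40 before a 20 min TNFalpha stimulation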;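 as to inhibition: signal is the nuclear over cytoplasmic p65 intensity ratio per well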); conditions: HUVEC TNFa-induced p65 nuclear translocation; cell count: measured here: nuclei count (cytotoxicity indicator), at 2.08 µM; inhibition: at 2 µM, stronger effect = higher value, 0% TNFa-plus-vehicle, 100% no-TNFa wells
[2] = inhibitors of mutant huntingtin aggregation, primary screen, imaging, exon1htt(103Q)mCFP cells, high-content imaging (AID 483;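 active = visual image review flags a hit and inhibition of aggregation exceeds 20%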;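 also: compound exposure lasted 3 days before fixation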;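 as to nuclei count: percent of the per-plate median nuclei count of sample wells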); conditions: exon1htt(103Q)mCFP cell line, aggregate imaging, at 2 µM; inhibition of aggregation: stronger effect = higher value; nuclei count: measured here: cell count, toxicity
[3] = inhibitors of E-selectin induction by TNFa, primary screen, imaging, HUVEC, immunofluorescence, MLSMR starter and 10KST1 sets (AID 487;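 active = visually confirmed hit in the image check and inhibition above 20%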;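 as to inhibition: signal is fraction of cell area covered by stained E-selectin grains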;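 as to nuclei count: 100% = median nuclei count of all wells on the same plate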); conditions: HUVEC TNFalpha-induced E-selectin immunofluorescence imaging, at 2 µM; inhibition: stronger effect = higher value; nuclei count: measured here: cell number, toxicity
[4] = molecular target: Voltage-gated potassium channel subunit beta-2 (Rattus norvegicus) (UniProt P62483); assay: KvBeta enzyme negative modulators, primary screen, biochemical, NADPH fluorescence (AID 622;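 active = fluorescence slope higher than the sample average by over 3 SD, cut at about -0.22 in these data, passing the limit was not always enough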;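 also: slope of raw intensity against log time taken from 70 to 1610 s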); conditions: recombinant KvBeta, 4-cyanobenzaldehyde reduction, at 10 µM, stronger effect = higher value
[5] = molecular target: Voltage-gated potassium channel subunit beta-2 (Rattus norvegicus) (UniProt P62483); assay: KvBeta positive modulators, primary screen, biochemical, NADPH fluorescence (AID 623;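 active = NADPH fluorescence slope more negative than the mean of all samples by about 3 SD, 99.7% confidence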;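 also: fluorescence intensity change per second fitted from 20 to 320 s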); conditions: Recombinant KvBeta, NADPH fluorescence decrease slope, 10 min; at 10 µM; stronger effect = lower value
[6] = molecular target: Alpha-2C adrenergic receptor (Homo sapiens) (UniProt P18825); assay: modulators of alpha2C/GIRK thallium flux, primary screen, cell-based, HEK293 alpha2C/GIRK1/2 (AID 624); conditions: thallium flux BTC fluorescence, at 10 µM, actives lie on both sides;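 also: slope of fluorescence ratio to pre-addition baseline per second over 15 to 24 s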
[7] = inhibitors of Sendai virus-induced IRF3 signaling, primary screen, TLR/RLR signaling modifier project, cell-based, Sendai virus stimulus, luciferase, 10K MLSCN set (AID 602276;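 active = inhibition at or above 50% at 10 µM; inactive = inhibition below 50%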;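 also: firefly luciferase from ISG56 promoter only with Renilla not read in this screen; 0% = Sendai virus plus DMSO and 100% = medium plus DMSO without virus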); conditions: HEK293 RL24 IRF3 luciferase reporter, at 10 µM, stronger effect = higher value
[8] = inhibitors of poly I:C-induced TLR3 signaling, primary screen, cell-based, poly I:C stimulus, luciferase, 10K MLSCN set (AID 602277;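 active = inhibition of the reporter signal at or above 50%; inactive = inhibition below 50%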); conditions: HEK293-TLR3 RL24 IRF3 luciferase reporter, at 10 µM, stronger effect = higher value

Sequence of Voltage-gated potassium channel subunit beta-2 (Rattus norvegicus) (P62483 whole entry, looked up): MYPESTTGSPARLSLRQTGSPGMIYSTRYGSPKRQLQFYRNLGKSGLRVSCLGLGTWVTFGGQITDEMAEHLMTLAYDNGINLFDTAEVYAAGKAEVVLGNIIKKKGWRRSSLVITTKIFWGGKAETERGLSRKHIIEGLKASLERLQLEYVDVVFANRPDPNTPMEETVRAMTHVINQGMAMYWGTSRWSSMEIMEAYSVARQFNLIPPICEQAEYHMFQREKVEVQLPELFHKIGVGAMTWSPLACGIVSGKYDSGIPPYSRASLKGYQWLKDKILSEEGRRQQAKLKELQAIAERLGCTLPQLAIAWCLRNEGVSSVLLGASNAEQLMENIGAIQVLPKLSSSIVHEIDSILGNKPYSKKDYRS
Sequence of Alpha-2C adrenergic receptor (Homo sapiens) (P18825 whole entry, looked up): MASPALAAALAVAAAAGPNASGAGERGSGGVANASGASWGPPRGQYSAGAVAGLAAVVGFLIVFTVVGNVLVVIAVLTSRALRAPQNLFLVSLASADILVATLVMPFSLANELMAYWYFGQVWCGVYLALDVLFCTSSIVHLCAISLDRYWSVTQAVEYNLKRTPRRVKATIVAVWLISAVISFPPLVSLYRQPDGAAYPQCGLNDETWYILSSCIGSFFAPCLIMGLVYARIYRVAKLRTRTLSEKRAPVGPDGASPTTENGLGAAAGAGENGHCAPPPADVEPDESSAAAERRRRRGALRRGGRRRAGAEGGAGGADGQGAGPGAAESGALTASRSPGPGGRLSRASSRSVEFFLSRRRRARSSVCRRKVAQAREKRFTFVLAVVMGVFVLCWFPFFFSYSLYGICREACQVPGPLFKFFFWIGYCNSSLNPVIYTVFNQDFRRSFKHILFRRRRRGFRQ

Structure (SMILES)	cell count [1]	inhibition [1]	inhibition of aggregation [2]	nuclei count [2] [%]	inhibition [3]	nuclei count [3] [%]	fluorescence slope [4]	NADPH fluorescence slope [5]	slope [6]	inhibition [7]	inhibition [8]
Cc1ccc(S(=O)(=O)Cn2nnnc2CN(Cc2ccco2)CC2CCCO2)cc1 (stereo not drawn)	380	-1% (inactive)	2.3% (inactive)	99.8	-58.1% (inactive)	69.6	-0.588 (inactive)	-4.2e-05 (inactive)	0.00299 (inactive)	-5.71% (inactive)	0.385% (inactive)
CCOC(=O)c1ccc(N(CC(=O)NC2CCCC2)C(=O)CNC(=O)c2ccco2)cc1	626	-7.8% (inactive)	5.5% (inactive)	79.3	-11.3% (inactive)	105	-0.508 (inactive)	-5.1e-05 (inactive)	0.0066 (inactive)	15.3% (inactive)	18.5% (inactive)
Cc1cccc(-n2nc3c(c2NC(=O)CCC2CCCCC2)CS(=O)C3)c1C (stereo not drawn)	637	-8.7% (inactive)	-46.2% (inactive)	80	-27.4% (inactive)	110	-0.427 (inactive)	-2.6e-06 (inactive)	0.00515 (inactive)	10.6% (inactive)	37.7% (inactive)
CCOC(=O)N1CCN(c2cc(=O)n(-c3cccc(Br)c3)c(=O)[nH]2)CC1	532	-10.1% (inactive)	0.9% (inactive)	55.8	-13.2% (inactive)	89.5	-0.564 (inactive)	-2e-05 (inactive)	0.00721 (inactive)	-10.2% (inactive)	15.4% (inactive)
COc1cccc2cc(C(=O)OC3CCN(C)CC3)c(=O)oc12	532	-6.1% (inactive)	38.8% (inactive)	77.9	-56% (inactive)	110	-0.605 (inactive)	-2.6e-06 (inactive)	0.00643 (inactive)	6.92% (inactive)	31.8% (inactive)
CN1C(=O)CC(N2CCC(C(N)=O)(N3CCCCC3)CC2)C1=O (stereo not drawn)	540	5.4% (inactive)	-7.1% (inactive)	111	10.3% (inactive)	117	-0.593 (inactive)	-4.9e-05 (inactive)	0.00424 (inactive)	15% (inactive)	16.9% (inactive)
CC(=O)NCCc1nc2ccccc2[nH]1	736	-4.3% (inactive)	-14% (inactive)	114	-6.5% (inactive)	106	-0.553 (inactive)	-2.7e-05 (inactive)	0.00636 (inactive)	12.7% (inactive)	33.6% (inactive)
Cc1c(C(=O)Nc2cnccn2)oc2ccccc12	370	7.3% (inactive)	7.5% (inactive)	95.3	-97.6% (inactive)	108	-0.371 (inactive)	4.4e-05 (inactive)	0.00977 (inactive)	0.764% (inactive)	-4.49% (inactive)
CCN(CC)CCNC(=O)CCn1c(=S)[nH]c2cc3c(cc2c1=O)OCO3	380	-3% (inactive)	-16.9% (inactive)	99.9	7.2% (inactive)	114	-0.501 (inactive)	-2.4e-05 (inactive)	0.00645 (inactive)	-5.94% (inactive)	28.2% (inactive)
O=C(C1CCCN(S(=O)(=O)c2cccc3nonc23)C1)N1CCC(Cc2ccccc2)CC1 (stereo not drawn)	385	-11.2% (inactive)	3% (inactive)	101	24.5% (inactive)	59.6	-0.304 (inactive)	-1e-05 (inactive)	0.00394 (inactive)	7.74% (inactive)	25.7% (inactive)
CC(C)(C)NC(=O)C(c1ccco1)N(C(=O)Cn1nnc(-c2ccc(F)cc2)n1)c1ccccc1F (stereo not drawn)	562	1.2% (inactive)	14.8% (inactive)	96.5	-96.2% (inactive)	127	-0.56 (inactive)	-6.1e-05 (inactive)	0.00563 (inactive)	10.9% (inactive)	39.7% (inactive)
CCCn1c(=NC(C)=O)c(C#N)cc2c(=O)n3cccc(C)c3nc21	462	-0.9% (inactive)	0.6% (inactive)	99.9	-35.4% (inactive)	131	-0.0531 (inactive)	-1e-05 (inactive)	0.0086 (inactive)	-11.4% (inactive)	1.19% (inactive)
COC(=O)C1C(=O)c2c([nH]c(C(=O)OCCOC(C)C)c2C)CC1C (stereo not drawn)	304	-3.3% (inactive)	-11.8% (inactive)	112	-46.9% (inactive)	117	-0.393 (inactive)	-5.7e-05 (inactive)	0.00401 (inactive)	-33.4% (inactive)	-43.7% (inactive)
Cc1ccc(CCNC(=O)C2CCN(S(=O)(=O)c3c(C)nn(C)c3C)CC2)cc1	621	6.1% (inactive)	-21.9% (inactive)	105	-8.4% (inactive)	116	-0.618 (inactive)	-5.1e-06 (inactive)	0.00762 (inactive)	-5.1% (inactive)	6.19% (inactive)
O=C(OCc1ccccc1F)c1ccc2c(c1)OCCO2	372	3.4% (inactive)	-14.1% (inactive)	103	-0.9% (inactive)	90.8	-0.448 (inactive)	-8.7e-06 (inactive)	0.00627 (inactive)	-0.266% (inactive)	-113% (inactive)
CSc1nc(C)cc(Oc2ccc(=O)n(C)n2)n1	380	-0.7% (inactive)	1.1% (inactive)	101	-30.2% (inactive)	109	-0.478 (inactive)	-4.2e-06 (inactive)	0.00506 (inactive)	1.26% (inactive)	22.5% (inactive)
CCOc1cc(C(=O)N(C)Cc2cc3ccccc3[nH]c2=O)cc(OCC)c1OCC	376	0.6% (inactive)	22.5% (inactive)	87.4	-205% (inactive)	196	-0.325 (inactive)	-5e-05 (inactive)	0.00465 (inactive)	11.9% (inactive)	18.9% (inactive)
Cc1cccc(C)c1NC(=O)CS(=O)CC(=O)NC1CCCc2ccccc21 (stereo not drawn)	562	-5.5% (inactive)	-3.7% (inactive)	62.2	-73.7% (inactive)	108	-0.61 (inactive)	-3e-05 (inactive)	0.00417 (inactive)	12.3% (inactive)	20.9% (inactive)
Cc1cccc2c1nc(-c1ccccc1)n1cnnc21	345	-10.7% (inactive)	-2.7% (inactive)	73	-58% (inactive)	114	-0.452 (inactive)	-2.6e-08 (inactive)	0.00423 (inactive)	-15.9% (inactive)	-12.4% (inactive)
O=C1CC(N2CCN(c3ccc(Cl)c(Cl)c3)CC2)C(=O)N1 (stereo not drawn)	361	0.7% (inactive)	-7.2% (inactive)	87.1	25.6% (inactive)	98.6	-0.466 (inactive)	-4.7e-05 (inactive)	0.00625 (inactive)	-2.47% (inactive)	20.7% (inactive)
CC(=O)N1CCN(c2ccc(S(=O)(=O)N3CCCCC3)cn2)CC1	719	0.8% (inactive)	4.2% (inactive)	101	-6.8% (inactive)	132	-0.591 (inactive)	1.1e-05 (inactive)	0.00522 (inactive)	6.79% (inactive)	8.53% (inactive)
COc1ccc(OCC(=O)N2CCN(C(=O)Cc3ccccc3)CC2)cc1	616	-22.3% (inactive)	-1.4% (inactive)	106	-14.3% (inactive)	101	-0.517 (inactive)	-4.7e-05 (inactive)	0.00449 (inactive)	-10.1% (inactive)	-7.66% (inactive)
COc1ccc(OCC(=O)N2CC3(C)CC2CC(C)(C)C3)cc1 (stereo not drawn)	403	-0.6% (inactive)	-6.4% (inactive)	122	-55.8% (inactive)	97.4	-0.495 (inactive)	-6.6e-06 (inactive)	0.004 (inactive)	20% (inactive)	26.7% (inactive)
CCOC(=O)C1CCCN(C(=O)c2cn(C)c(=O)c3cc(OC)c(OC)cc23)C1 (stereo not drawn)	746	-16.1% (inactive)	-3.6% (inactive)	110	0.3% (inactive)	110	-0.468 (inactive)	-1e-06 (inactive)	0.00726 (inactive)	6.66% (inactive)	15.1% (inactive)
CCOC(=O)C1=C(C)Nc2nnnn2C1c1ccc(OC)c(Br)c1 (stereo not drawn)	635	5.8% (inactive)	-8.3% (inactive)	94.6	2.7% (inactive)	111	-0.574 (inactive)	-1.5e-05 (inactive)	0.00761 (inactive)	-20% (inactive)	-12.8% (inactive)
Clc1ccc(Nc2ncnc3c2cnn3-c2ccccc2)cc1	703	0% (inactive)	19% (inactive)	95.2	-14.4% (inactive)	105	-0.496 (inactive)	-1.9e-05 (inactive)	0.0059 (inactive)	-24% (inactive)	-67.8% (inactive)
O=c1[nH]c(SCc2ccccc2Cl)nc2c1CCCC2	447	-14.3% (inactive)	36.1% (inactive)	77.2	-49.4% (inactive)	111	-0.295 (inactive)	-2.4e-06 (inactive)	0.00421 (inactive)	10.6% (inactive)	4.88% (inactive)
Cc1cnc(C(=O)OCC(=O)Nc2ccc(Cl)cc2Cl)cn1	738	8.7% (inactive)	-16.9% (inactive)	119	-37% (inactive)	94.9	-0.51 (inactive)	-5.1e-05 (inactive)	0.00552 (inactive)	10.9% (inactive)	14.7% (inactive)
